Source: PubChem BioAssay AID720700 (The Scripps Research Institute Molecular Screening Center, 2013)
Screen size: about 370,000 compounds; about 3,100 (0.84%) were called active. For the sample, actives were picked, then their nearest neighbours and some compounds at random. Unmarked numbers belong to inactive results. No stated cut-off is given here; in the data, active means inhibition above about 9.5%; inactive means the rest.

target: 1-phosphatidylinositol 4,5-bisphosphate phosphodiesterase gamma-1 (Homo sapiens) (UniProt P19174); experiment: blockers of human PLCG1 activity – biochemical, fluorescence, purified enzyme, primary screen (AID 720700); details: purified PLC-gamma1, fluorogenic substrate, at 12.2 µM, hits give high values
Sequence (P19174 whole entry, looked up): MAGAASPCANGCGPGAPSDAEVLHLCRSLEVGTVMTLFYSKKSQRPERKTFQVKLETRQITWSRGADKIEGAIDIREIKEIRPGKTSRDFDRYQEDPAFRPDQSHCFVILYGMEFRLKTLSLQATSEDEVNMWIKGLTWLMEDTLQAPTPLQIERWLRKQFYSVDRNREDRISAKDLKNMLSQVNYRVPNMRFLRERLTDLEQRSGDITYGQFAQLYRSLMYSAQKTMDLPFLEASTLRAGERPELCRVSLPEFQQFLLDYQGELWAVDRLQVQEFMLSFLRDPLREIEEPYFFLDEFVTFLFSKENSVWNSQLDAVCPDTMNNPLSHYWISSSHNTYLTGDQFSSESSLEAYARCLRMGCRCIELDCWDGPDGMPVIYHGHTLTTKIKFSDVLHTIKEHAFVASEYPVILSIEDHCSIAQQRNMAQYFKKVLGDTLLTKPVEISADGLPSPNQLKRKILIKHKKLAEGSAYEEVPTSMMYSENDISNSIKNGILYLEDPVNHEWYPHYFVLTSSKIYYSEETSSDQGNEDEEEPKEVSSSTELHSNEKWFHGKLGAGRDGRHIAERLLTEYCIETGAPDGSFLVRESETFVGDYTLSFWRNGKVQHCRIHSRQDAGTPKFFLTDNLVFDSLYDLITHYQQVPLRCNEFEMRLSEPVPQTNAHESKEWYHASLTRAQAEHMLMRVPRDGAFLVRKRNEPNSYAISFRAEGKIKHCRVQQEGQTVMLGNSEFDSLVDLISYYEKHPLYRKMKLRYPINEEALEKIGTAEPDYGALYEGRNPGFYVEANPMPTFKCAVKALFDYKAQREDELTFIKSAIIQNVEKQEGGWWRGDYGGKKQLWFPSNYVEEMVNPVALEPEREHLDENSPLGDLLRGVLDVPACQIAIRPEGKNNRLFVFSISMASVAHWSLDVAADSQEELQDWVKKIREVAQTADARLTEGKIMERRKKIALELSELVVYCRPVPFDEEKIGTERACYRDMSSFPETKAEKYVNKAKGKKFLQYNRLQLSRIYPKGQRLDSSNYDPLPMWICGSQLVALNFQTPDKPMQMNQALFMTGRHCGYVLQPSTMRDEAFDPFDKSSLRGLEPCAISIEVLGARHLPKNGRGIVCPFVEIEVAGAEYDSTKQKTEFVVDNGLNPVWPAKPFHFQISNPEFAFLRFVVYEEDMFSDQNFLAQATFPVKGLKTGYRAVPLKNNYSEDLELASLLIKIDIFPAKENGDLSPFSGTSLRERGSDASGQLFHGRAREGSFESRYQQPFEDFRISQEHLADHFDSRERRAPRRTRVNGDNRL

SMILES	inhibition
Cc1ccc(C(=O)N2CCN(C(=O)N3CCOCC3)CC2)cc1	10.4% (active)
O=C1NC2(CCCCCC2)C(=O)N1CCS(=O)(=O)Oc1ccccc1	1.93%
COc1ccc2c(C(C)c3ccc(N)cc3)cn(C)c2c1 (stereo not drawn)	3.03%
CN(CCc1ccccc1)C(=O)Cn1nc(-c2ccccc2)ccc1=O	1.49%
CCC(C)[C@@H](C(=O)OC)N(CCc1cn(Cc2ccccc2)nn1)S(=O)(=O)c1ccccc1Br (stereo partly drawn)	2.53%
CCOC(=O)[C@]12CCCC3=C1N(CCC3)C(=O)[C@@H](CC(=O)NCc1cccs1)C2	-0.59%
COc1ccccc1C(=O)N/C(=C/c1ccc2c(c1)OCO2)C(=O)Nc1cccc(C(=O)O)c1	-3.19%
Nn1cnnc1N/N=C/c1cc([N+](=O)[O-])c(Cl)cc1Cl	13.2% (active)
CC1(C)CC(=O)C=C(NCCCNC2CCCCC2)C1	2.3%
NC1=NN(c2cccc(C(=O)O)c2)C(=O)C1	18.9% (active)
C[C@H](CO)N1C[C@H](C)[C@@H](CN(C)C(=O)C2CCCCC2)OCc2cnnn2CCCC1=O	0.86%
COC(=O)[C@]12C[C@H](CC(=O)NCc3ccccc3)C(=O)N(CCc3ccc(OC)c(OC)c3)C1=C[C@H](C(C)(C)C)O[C@@H]2C	1.65%
O=C(Cn1cc(/C=N/NC(=O)c2cccc(C(F)(F)F)c2)c2ccccc21)Nc1ccc(F)cc1	-0.8%
Cc1nc(CNc2ncnc3ccc(-c4ccc5c(c4)OCO5)cc23)cs1	-104%
CC1(C)CC(=O)C=C(NCCN2CCNCC2)C1	10.7% (active)
CC(c1c[nH]c2ccccc12)c1c(-c2ccccc2)n(C)c2ccccc12 (stereo not drawn)	-4.35%
COCCCNC(=O)C1CC(=O)N(c2ccc(C)cc2)C1 (stereo not drawn)	-0.12%
Cc1ccccc1CN1CCCCC(NC(=O)c2cccc(C#N)c2)C1=O (stereo not drawn)	-2.09%
Cc1ccc(S(=O)(=O)NC(=O)COc2ccccc2C)cc1	-1.05%
COc1ccccc1CNC(=O)CCCN1C(=O)NC2(CCCC2)C1=O	1.01%

SMILES	inhibition
Cc1ccc(-n2c(SCC(=O)Nc3ccc(S(=O)(=O)Nc4nccs4)cc3)nnc2-c2ccccn2)cc1	-1.19%
CCC(=O)Nc1ccc(S(=O)(=O)NCC2CCCO2)cc1 (stereo not drawn)	3.4%
CCc1ccccc1NC(=O)CSc1nnc(-c2cccs2)o1	-2.39%
COc1ccccc1CCNC(=O)C1CCN(c2nc(C)cc(C)n2)CC1	-0.02%
Cc1cccc(NC(=S)N(CCN(C)C)C(C)c2ccco2)c1 (stereo not drawn)	-0.2%
COc1ccc(C(CNC(=O)c2cc(S(=O)(=O)Nc3cccc(C)c3)ccc2C)N2CCCC2)cc1 (stereo not drawn)	11% (active)
C=CCN(Cc1ccc2c(c1)OCO2)C(C#CC1CC1)C(C)(C)C (stereo not drawn)	-0.25%
C(=C\c1ccccc1)/CSc1nnc(-c2cccnc2)n1Cc1ccco1	-1.89%
O=C(CSc1ncn[nH]1)Nc1nsc(-c2ccccc2)n1	-3.65%
O=C(C(c1ccccc1)c1ccccc1)N1CCN(CC(O)COc2ccccc2)CC1 (stereo not drawn)	9.59% (active)
Cc1ccccc1CN1CCCCC(NC(=O)Nc2ccccc2F)C1=O (stereo not drawn)	4.92%
COc1cc(/C=C/C(=O)n2cnc3ccccc32)cc(OC)c1OC	-0.84%
O=C(NCCCN1CCCCCC1)C1CC(=O)N(C2CCCC2)C1 (stereo not drawn)	-1.08%
CS(=O)(=O)Nc1cccc(C2=NN(C(=O)c3cccc(F)c3)C(c3cccs3)C2)c1 (stereo not drawn)	-0.97%
CN(C)c1ccc(/C=C2\NC(=S)N(Cc3ccccc3)C2=O)cc1	-48.2%
O=C(NCc1ccc(Cl)cc1)C1CCCN(c2nc3ccccc3o2)C1 (stereo not drawn)	1.63%
COC(=O)C1CN(Cc2cn(Cc3ccc(F)cc3)nn2)CCS(=O)(=O)N1Cc1ccc(Cl)cc1 (stereo not drawn)	0.64%
O=C(CNC(=O)c1ccc(Br)o1)NCC1CCCO1 (stereo not drawn)	-1.19%
Cc1ccc(NS(=O)(=O)c2ccc3c(c2)n(C)c(=O)c(=O)n3C)c(C)c1	-0.33%
COc1ccc(CCNC2=CC(=O)CC(C)(C)C2)cc1	1.19%

SMILES	inhibition
CCOC(=O)C1=C(C)NC2=C(C(=O)CC(C)(C)C2)C1c1ccc2c(c1)OCO2 (stereo not drawn)	-75.8%
COc1ccc(C(=O)Nc2c(N)nc(SCC(=O)Nc3ccc(C(C)=O)cc3)[nH]c2=O)cc1	-0.47%
CCOC(=O)[C@]12CCCC=C1N(Cc1ccc(OC)cc1)C(=O)[C@@H]2CC(=O)N1CCOCC1	0.69%
CC(=O)C1=C(O)C(=O)N(c2cccnc2)C1c1ccc([N+](=O)[O-])cc1 (stereo not drawn)	11.3% (active)
CC(C)CCSc1ncnc2c1oc1nc3c(cc12)COC(C)(C)C3	10.6% (active)
O=C(C1CCCN1S(=O)(=O)c1ccccc1)N1CCc2ccccc2C1 (stereo not drawn)	-1.86%
O=C(NC(C(=O)NCCN1CCOCC1)C12CC3CC(CC(C3)C1)C2)C1CCCCC1 (stereo not drawn)	-1.07%
CC(C)(C)c1ccc(C(=O)Nc2cc(Cl)c(Br)cc2C(=O)O)cc1	11% (active)
CC(=O)N1CCCN(C2=Nc3ccccc3Sc3ccccc32)CC1	0.02%
COCCNC(=O)C(c1ccc(O)cc1)N(C(=O)CCC(=O)Nc1nccs1)c1ccc(C)cc1 (stereo not drawn)	15.2% (active)
C=CCn1c(SCC(N)=O)nnc1-c1ccccc1OC	1.51%
COC(=O)NNC1=CC(=O)CC(C)(C)C1	-1.76%
COc1ccc(-n2c(SCC(=O)Nc3ccc(C)c(Cl)c3)nc3ccccc3c2=O)cc1	5.06%
CCOc1c(Br)cc(/C=C2\C(=O)N(CCC#N)N=C2C)cc1OC	24.6% (active)
COC(=O)[C@]12C[C@H](CC(=O)N3CCOCC3)C(=O)N(Cc3ccc(Cl)cc3Cl)C1=C[C@H](C(C)C)O[C@@H]2C1CC1	-1.21%
Cc1ccc(C(=O)Nc2ccc(C)c(S(=O)(=O)N(C)C)c2)s1	12.1% (active)
CCOC(=O)[C@]12CCCCC/C=C\1N(Cc1ccc(OC)cc1)C(=O)[C@H]2CC(=O)NCc1ccc(C)o1	0.82%
CC1=NCCN1S(=O)(=O)c1cccc([N+](=O)[O-])c1	-1.13%
